Results as given in PubChem BioAssay (EPA / NIEHS).
Where “and” joins values, the source holds several entries; their conditions need not be identical. Equal values may be shown once. Results filed as inconclusive are left out. The source holds several records for some structures; these can differ, active in one and inactive in another. Calls of active or inactive are those of the source. Rule for the calls, unless noted: active = hit-call score of the fitted dose curve at least 0.9, where 1 is the maximum; inconclusive = response in the unintended direction; inactive = score below 0.9.

What was measured:
[1] = CCTE_Shafer_MEA_dev_LDH: CCTE's Lactate Dehydrogenase Assay for Cytotoxicity in the Neural Network Formation Assay, Shafer Lab (AID 2284068);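 note: exposure for twelve days from plating with re-dosing on DIV 5 and 9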
How it was run: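 Cytotoxicity companion to network-formation recordings: rat cortical neurons received compound over 12 days of development, re-dosed at DIV 5 and 9 feeds. Viability was inferred from LDH enzyme activity relative to DMSO.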

[2] = CCTE_Shafer_MEA_dev_AB: CCTE's Alamar Blue Assay for Cytotoxicity in the Neural Network Formation Assay, Shafer Lab (AID 2284083);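 note: twelve days of exposure from plating with re-dosing on DIV 5 and 9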
How it was run: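 Fluorescent resazurin reduction serves as the viability read-out, with DMSO as negative control and baseline. Cells were primary rat cortical neurons grown on MEA plates and dosed from day 0 to day 12, treatment renewed on DIV 5 and 9.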

[3] = CCTE_Shafer_MEA_dev_mutual_information_norm: CCTE's Neural Network Formation Assay for Mutual Information Normalization, Shafer Lab (AID 2284091; active = hit-call score of the fitted dose curve at least 0.9, where 1 is the maximum; inactive = score below 0.9;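 for AC50: mutual information between electrodes summarised as area under curve across four recording days; potency is for a decrease in mutual information relative to DMSO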)
How it was run: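 Exposure of primary rat cortical neurons began at plating and ran to DIV 12, with full media and treatment renewal after DIV 5 and 9 recordings. Mutual information AUC (DIV 5–12) was analysed for loss versus DMSO.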

[4] = CCTE_Shafer_MEA_dev_correlation_coefficient_mean: CCTE's Neural Network Formation Assay for Mean Correlation Coefficient, Shafer Lab (AID 2284093; active = hit-call score of the fitted dose curve at least 0.9, where 1 is the maximum; inactive = score below 0.9;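 for AC50: well mean pairwise spike train correlation integrated as AUC over recording days 5 to 12; potency fitted for loss of correlation relative to DMSO vehicle wells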)
How it was run: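 Read-out: well-mean correlation coefficient of spike trains between electrode pairs, collapsed over four recording days as trapezoidal area-under-the-curve. Developing rat cortical neuron networks grown on MEAs received test chemical continuously from plating.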

[5] = CCTE_Shafer_MEA_acute_AB: CCTE's Alamar Blue Assay for Cytotoxicity in the Neural Acute Assay, Shafer Lab (AID 2284069);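 note: active compounds lower the viability signal compared with DMSO wells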
How it was run: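 Metabolic activity in chemically exposed rat cortical neurons (MEA cultures, day 13/15 post-plating) measured via CellTiter Blue resazurin reduction, 544/590 nm fluorescence; fitted relative to DMSO, with signal loss indicating reduced viability.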

[6] = CCTE_Shafer_MEA_acute_LDH: CCTE's Lactate Dehydrogenase Assay for Cytotoxicity in the Neural Acute Assay, Shafer Lab (AID 2284086);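 note: active means LDH release rises above DMSO vehicle level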
How it was run: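 Cytotoxicity readout: spectrophotometric LDH activity in supernatant of rat primary cortical neurons, post-plating day 13 or 15, sampled after 40 min compound exposure; signal gain relative to DMSO baseline.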

[7] = UKN2_HCS_IMR90_neural_migration: University of Konstanz (UKN) Leist Lab Neural Crest Cell Migration Assay in human induced IMR90 Pluripotent Stem Cells (UKN2) (AID 2284204; active = hit-call score of the fitted dose curve at least 0.9, where 1 is the maximum; inactive = score below 0.9); details: actives raise or lower the signal
How it was run: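 Using a 96-well stopper format with PLO/laminin/fibronectin coating, neural crest cells from iPSC migrate in cytokine-supplemented N2-S medium; after 24 h, chemicals are applied for a further 24 h, then cells are imaged after dye staining.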

[8] = UKN5_HCS_SBAD2_cell_viability: Viability Assessment in the University of Konstanz (UKN) Leist Lab Neurite Outgrowth Assay in human iPSC-derived immature Dorsal Root Ganglia Neurons (UKN5) (AID 2284056; active = hit-call score of the fitted dose curve at least 0.9, where 1 is the maximum; inactive = score below 0.9)
How it was run: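 iPSC-derived immature peripheral neurons (SBAD2) seeded on Matrigel with CHIR99021, SU5402 and DAPT, dosed 1 h later for 24 h. Viability from Hoechst H-33342 and calcein-AM live staining, high-content imaging; bidirectional fit versus DMSO.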

[9] = UKN5_HCS_SBAD2_neurite_outgrowth: University of Konstanz (UKN) Leist Lab Neurite Outgrowth Assay in human iPSC-derived immature Dorsal Root Ganglia Neurons (UKN5) (AID 2284070; active = hit-call score of the fitted dose curve at least 0.9, where 1 is the maximum; inactive = score below 0.9); details: actives raise or lower the signal
Protocol: UKN5_HCS_SBAD2 is a cell-based, multiplexed-readout assay screening for neurite outgrowth and cell viability that uses SBAD2 (peripheral neurons differentiated from iPSC), a human peripheral nervous system cell line, with measurements taken at […] after chemical dosing in a microplate: 96-well plate. UKN5, also referred to as PeriTox, is an assay that uses human iPSC line SBAD2 as a model of peripheral neurons. Following 24 hr chemical exposures in multi-well plates, neurite area is evaluated as a marker of neurite outgrowth using high-content imaging of cells stained with calcein-AM. Cell viability is assessed using stain Hoechst H-33342.UKN5_HCS_SBAD2_neurite_outgrowth is an assay component measured from the UKN5_HCS_SBAD2 assay. It is designed to make measurements of neurite outgrowth, a form of morphology reporter, as detected with Fluorescence intensity signals by HCS Fluorescent Imaging.The assay endpoint UKN5_HCS_SBAD2_neurite_outgrowth was analyzed with bidirectional fitting relative to DMSO as the negative control and baseline of activity. Using a type of morphology reporter, gain or loss-of-signal activity can be used to understand developmental effects. To generalize the intended target to other relatable targets, this assay endpoint is annotated to the neurodevelopment intended target family, where the subfamily is neurite outgrowth.
The previously differentiated immature peripheral neurons are thawed and seeded on Matrigel coated plates (1:40 diluted) in 75 ul medium composed of 75% N2-S medium and 25% KSR medium, supplemented with CHIR99021 (1.5 uM), SU5402 (5 uM) and DAPT (gamma-Secretase inhibitor IX, 5 uM) at a density of 100.000 cells/cm2. One hour after seeding, treatment compounds are added to the cells in 25 ul of similar to culture medium in which cells were seeded. 23 h after toxicant application, cells are live-stained with H-33342 and calcein-AM and incubated for 60 min. After 24 h of treatment (including staining), the cells are imaged using a high-content microscope (Cellomics VTI Array Scan).

[10] = UKN4_HCS_LUHMES_neurite_outgrowth: University of Konstanz (UKN) Leist Lab Neurite Outgrowth Assay in human LUHMES cells (UKN4) (AID 2284206; active = hit-call score of the fitted dose curve at least 0.9, where 1 is the maximum; inactive = score below 0.9); details: actives raise or lower the signal
How it was run: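 Neurite area in dopaminergic-model LUHMES neurons is measured by high-content imaging of calcein-AM after 24 h treatment starting shortly after day-2 replating; Hoechst staining tracks viability.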

Measured: AC50

CCOP(=S)(OCC)Oc1ccc([N+](=O)[O-])cc1
inactive: [1] | [2] | [3] | [4]

CON=C(C(=O)OC)c1ccccc1CON=C(C)c1cccc(C(F)(F)F)c1
inactive: [5] | [6]
active: [1] 326 nM and 299 nM | [2] 1.26 µM and 437 nM | [3] 671 nM and 812 nM | [4] 941 nM and 501 nM | [7] 15.2 µM

CN(C)[C@@H]1C(=O)C(C(N)=O)=C(O)[C@@]2(O)C(=O)C3=C(O)c4c(O)cccc4[C@@](C)(O)[C@H]3[C@H](O)[C@@H]12
active: [1] 77.7 µM | [2] 50 µM | [4] 88.2 µM | [7] 116 µM
inactive: [5] | [6] | [3]

C=C(C)[C@H]1Cc2c(ccc3c2O[C@@H]2COc4cc(OC)c(OC)cc4[C@@H]2C3=O)O1
inactive: [5] | [6]
active: [1] 16.4 nM and 15.4 nM | [2] 38.4 nM and 57.1 nM | [3] 0.00709 µM | [4] 14.5 nM and 16.1 nM

CCOP(=S)(Oc1cnc(C(C)(C)C)nc1)OC(C)C (stereo not given)
inactive: [5] | [6] | [7]
active: [1] 77.4 µM and 20.6 µM | [2] 80.1 µM and 25.9 µM | [3] 80.9 µM and 13.4 µM | [4] 79.7 µM and 17.4 µM

CC1=NNC(=O)N(/N=C/c2cccnc2)C1
inactive: [1] | [5] | [2] | [6] | [3] | [4]

CSC1=N[C@@](C)(c2ccccc2)C(=O)N1Nc1ccccc1
active: [1] 15 µM
inactive: [8] | [5] | [9] | [2] | [6] | [3] | [4]

CC(C)=CC1C(C(=O)OCN2C(=O)C3=C(CCCC3)C2=O)C1(C)C (stereo not given)
active: [1] 10 µM
inactive: [2] | [6] | [3] | [4]

C[Si](Cn1cncn1)(c1ccc(F)cc1)c1ccc(F)cc1
inactive: [5] | [2] | [6] | [4]
active: [1] 22.5 µM | [3] 1.61 µM

CCOP(=S)(OCC)Oc1ccc2c(C)c(Cl)c(=O)oc2c1
inactive: [5] | [6]
active: [1] 76.4 µM | [2] 78.4 µM | [3] 21.9 µM | [4] 41.6 µM

COP(=O)(OC)C(O)C(Cl)(Cl)Cl (stereo not given)
active: [8] 9.96 µM | [1] 3.52 µM and 1.47 µM | [2] 50 µM and 1.05 µM | [3] 18.4 µM and 3.54 µM | [4] 31.7 µM and 15 µM
inactive: [5] | [9]

CC(C)N(C(=O)SCC(Cl)=C(Cl)Cl)C(C)C
active: [1] 10.7 µM | [2] 21.8 µM | [3] 15 µM | [4] 15 µM | [10] 15.9 µM
inactive: [5] | [6]

COP(=O)(NC(C)=O)SC (stereo not given)
active: [6] 0.00708 µM | [3] 15 µM
inactive: [1] | [5] | [6] | [3] | [4]

CCOP(=S)(OCC)Oc1cc(C)nc(C(C)C)n1
inactive: [2] | [3] | [4]
active: [1] 50 µM | [2] 50 µM | [3] 50 µM | [4] 50 µM

S=C1NCCN1
inactive: [1] | [2] | [3] | [4]

CCOP(=S)(OCC)SCCSCC
inactive: [1] | [2] | [6] | [3] | [4]

CC[C@H](C)[C@H]1O[C@]2(C=C[C@@H]1C)C[C@@H]1C[C@@H](C/C=C(\C)[C@@H](O[C@H]3C[C@H](OC)[C@@H](O[C@H]4C[C@H](OC)[C@@H](NC)[C@H](C)O4)[C@H](C)O3)[C@@H](C)/C=C/C=C3\CO[C@@H]4[C@H](O)C(C)=C[C@@H](C(=O)O1)[C@]34O)O2
active: [8] 1.52 µM | [1] 145 nM and 0.883 nM | [5] 20 µM | [9] 1.12 µM | [2] 0.656 µM | [3] 0.981 nM and 1.87 nM | [4] 318 nM and 15.9 nM | [7] 4.54 µM and 1.96 µM | [10] 1.79 µM
inactive: [5] | [6]
